# F508del corr – correctors of CFTR F508del function in bronchial epithelial cells | CFBE cells, YFP halide quenching; stimulated with forskolin plus potentiator P3; % fluorescence drop versus neutral controls | activity (quench increase), % at 7.58 µM | 350,000 compounds, 0.36% hits;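 active = mean added fluorescence quench of at least 8% versus neutral control, with both replicates also reaching 8%; inconclusive = only one of the mean or replicate conditions met; inactive = mean below 8% and not both replicates reaching 8%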;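 note: cells transiently co-express mutant CFTR-F508del with the halide-sensitive YFP; corrector assay measuring rescue of mutant channel to the surface after 24 h compound exposure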
# PglD DTNB – blocks C. jejuni PglD acetyltransferase activity. purified PglD enzyme, DTNB colorimetric CoA detection. inhibition, % at 12.5 µM. 360,000 compounds, 0.098% hits. AID 602405; in the data active = inhibition above about 16%, passing the limit was not always enough; inconclusive = no clear call, values can overlap the other calls
# ALR inh – human ALR oxidase inhibition via reduced H2O2; P55789; purified ALR, DTT oxidation, H2O2 HRP-luminol luminescence; inhibition, % (concentration not given with the values); 290,000 compounds, 3.8% hits; AID 485317;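 active = mean replicate inhibition above about 79%, with every replicate also reaching it, limit read from the data; inconclusive = only one of the two criteria met; inactive = mean below limit and not every replicate reaching it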
# Target sequence (P55789 whole entry, looked up): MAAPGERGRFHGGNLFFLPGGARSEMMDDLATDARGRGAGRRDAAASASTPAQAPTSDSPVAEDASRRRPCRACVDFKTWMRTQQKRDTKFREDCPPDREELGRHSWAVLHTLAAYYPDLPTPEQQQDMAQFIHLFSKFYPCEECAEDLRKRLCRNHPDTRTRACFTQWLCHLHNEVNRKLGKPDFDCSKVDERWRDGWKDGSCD
# CASP6 VEID inh – blocks human caspase-6 cleavage activity; purified caspase-6, Z-VEID-R110 cleavage fluorescence; inhibition, % at 12.5 µM; P55212; AID 686996; 350,000 compounds, 0.53% hits;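 active = mean inhibition across replicates at least about 35%, with every replicate also reaching that limit, limit read from the data; inconclusive = only one of the two criteria met; inactive = neither criterion met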
# Target sequence (P55212 24-179 limits assumed): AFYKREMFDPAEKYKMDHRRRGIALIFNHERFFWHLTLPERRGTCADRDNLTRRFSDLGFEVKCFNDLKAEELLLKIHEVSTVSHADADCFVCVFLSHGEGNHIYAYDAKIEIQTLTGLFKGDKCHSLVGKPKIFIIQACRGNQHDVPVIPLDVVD
# Target sequence (P55212 194-293 limits assumed): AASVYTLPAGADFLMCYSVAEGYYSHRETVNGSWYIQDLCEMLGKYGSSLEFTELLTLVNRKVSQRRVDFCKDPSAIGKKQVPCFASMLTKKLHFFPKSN
# NSD2 inh – blocks human histone methyltransferase NSD2 | inhibition, % at 12.5 µM | NSD2 peptide methylation, AlphaScreen, 120 min | 310,000 compounds, 0.54% hits | O96028; in the data active = inhibition above about 50%
# HIV Env fusion – inhibitors of HIV Env-mediated cell fusion; HeLa-JRFL Env/CEM21 cell fusion, luciferase; inhibition, % at 12.3 µM; 360,000 compounds, 1.1% hits;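 active = mean replicate inhibition score of at least 50 and every replicate individually at or above 50; inconclusive = only one of the two criteria met; inactive = mean below 50 and not all replicates reaching 50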
# Hits are given with their value; . = inactive; ? = inconclusive; / = no result given. A selection: hits, their analogues and other compounds. The true share with any hit is near 4.1%.
SMILES,F508del corr,PglD DTNB,ALR inh,CASP6 VEID inh,NSD2 inh,HIV Env fusion
CCc1nc2c(OCc3ccc(C(=O)OC)cc3)cccn2c1N(C)C(=O)c1ccc(C)cc1,.,.,/,39,.,.
COc1cc(/C=N/Nc2ncc(C(F)(F)F)cc2Cl)cc(OC)c1OC,.,/,.,.,.,.
O=S(=O)(c1ccccc1)N1CCCCN2[C@H](CO)[C@H](c3ccc(-c4ccccc4F)cc3)[C@@H]2C1,.,.,/,/,/,/
O=C(Nc1sc2c(c1C(=O)O)CCCC2)c1ccc(F)cc1,.,.,.,.,.,.
COc1ccc2c3c(n(C)c2c1)[C@@H](CO)N(C(=O)c1ccccc1)CC31CCN(C(C)=O)CC1,.,/,/,.,/,.
COc1cccc(/C=C2\Oc3cc(OC(=O)N4CCOCC4)ccc3C2=O)c1,.,/,.,.,.,.
C[C@H]1CN([C@@H](C)CO)S(=O)(=O)c2ccc(-c3ccccc3)cc2O[C@@H]1CN(C)Cc1ccncc1,.,.,/,.,/,.
N#Cc1c(-c2ccccc2)nc(SCC(=O)N(c2ccccc2)c2ccccc2)[nH]c1=O,/,.,98,.,.,.
CC(CCc1ccco1)NC(=O)CCc1nnc2ccc(NCc3ccc(Cl)cc3)nn12 (stereo unspecified),.,.,.,.,.,.
CN1C(=O)c2cc(NC(=O)C3CCCCC3)ccc2OC[C@@H]2O[C@@H](CC(=O)NCc3ccccc3F)CC[C@@H]21,.,.,/,.,/,.
C[C@@H]1CCCCO[C@@H](CN(C)S(=O)(=O)c2ccccc2)[C@@H](C)CN([C@@H](C)CO)C(=O)c2cc(NC(=O)Nc3ccc(C(F)(F)F)cc3)ccc2O1,.,.,/,.,/,.
CC[C@@]1(C(=O)OC)N[C@H](CN(C)C(=O)Nc2ccc(F)cc2)[C@@H]2C(=O)N(Cc3ccccc3)C(=O)[C@@H]21,.,.,/,.,/,94
O=C(COC(=O)c1cc(Cl)ccc1[N+](=O)[O-])NC1CC1,.,.,.,.,.,/
Nc1c(Cl)cc2c(c1Oc1ccccc1)C(=O)c1ccccc1C2=O,/,.,.,/,/,125.2
N#C/C(=C\c1cccc(OCC(=O)O)c1)c1nc2ccccc2[nH]1,.,.,98,.,.,.
COCC(=O)N1CCC2(CC1)CN(C(=O)COC)[C@@H](CO)c1c2c2ccc(OC)cc2n1C,.,/,/,/,/,/
Cc1ccc(OCC(=O)Nc2c[nH]c(=O)[nH]c2=O)cc1C,.,/,.,.,.,.
COc1cc(/C=N/NC(=O)CCN2CCN(c3ccccc3)CC2)cc(OC)c1OC,.,/,93,.,.,.
O=C(O)c1ccc2c(c1)C1C=CCC1C(c1cc3c(cc1Br)OCO3)N2 (stereo unspecified),.,/,.,.,.,.
COc1ccc(Nc2c(-c3ccco3)nc3cccc(C)n23)cc1,.,.,/,.,.,.
CCOC(=O)c1nc(NNC(=O)c2ccc([N+](=O)[O-])cc2)sc1C,/,.,99.2,.,.,.
COc1cc(/C=N/Nc2ccc(C(F)(F)F)cn2)ccc1O,.,/,99,.,.,.
C[C@H](CO)N1C[C@H](C)[C@@H](CN(C)Cc2ccc3c(c2)OCO3)Oc2ccc(NC(=O)Nc3ccccc3)cc2C1=O,.,.,/,.,/,/
CC(=O)c1cccc(NC(=O)CSCc2ccccc2)c1,/,.,97,/,.,.
COc1cccc2c(SCC(=O)N/N=C/c3ccc(O)c(O)c3)cc(C)nc12,.,/,100,/,132,.
SMILES,F508del corr,PglD DTNB,ALR inh,CASP6 VEID inh,NSD2 inh,HIV Env fusion
N#CNC(=Nc1ccccc1F)SCc1ccc(C(=O)O)cc1,.,/,99,.,.,.
O=[N+]([O-])c1cc2c(cc1/C=N/n1c(-c3ccccc3)n[nH]c1=S)OCO2,/,/,87,/,.,.
O=C(NC(=S)Nc1ccc(-c2ccccc2)cc1)c1ccccc1,10.2,.,/,.,.,.
CCN1c2ccccc2-c2nc3ccccc3n2C1c1ccco1 (stereo unspecified),/,.,.,/,.,55
COc1cccc(S(=O)(=O)Nc2ccc3c(c2)OC[C@H](C)NC[C@H](C)[C@H](OC)CN(C)C3=O)c1,.,.,/,.,/,.
Cc1ccc(C)n1-c1sc2c(c1C(=O)O)CCCC2,.,/,96,52,/,.
COc1ccc(NC(=O)N(C)C[C@@H]2OCCCC[C@H](C)Oc3ccc(NC(=O)NC(C)C)cc3C(=O)N([C@H](C)CO)C[C@@H]2C)cc1,.,.,/,.,/,.
O=C(Nc1nc(-c2ccccc2)ns1)c1cccs1,.,.,88,.,.,/
CCC(C)c1c(O)nc(SCC(=O)c2ccccc2)[nH]c1=O (stereo unspecified),/,.,99,/,.,.
CC1CCN(CCCNC(=O)c2ccc3c(Cl)c4c(nc3c2)CCCC4)CC1,.,/,90.0,.,.,57.1
CCCCCC(=O)Nc1ccccc1N1CCOCC1,/,.,99.4,/,.,.
CCOC(=O)c1ccc2c(c1)N(CC)C(=O)c1ccccc1S2,/,.,.,/,.,/
NCCCCCc1nnc(SCc2ccc(Cl)cc2Cl)o1,/,.,99,/,.,.
CO[C@@H]1CC[C@@H]2CCN(C)C(=O)CCCN(C)C(=O)c3cccc(C#N)c3OC[C@H]1O2,/,.,/,.,/,.
CCOC(=O)C1CCN(c2c(NCCCN(CC)c3ccccc3)c(=O)c2=O)CC1,/,.,90,/,.,.
O=C(C1CCCC1)N1CC[C@H]2[C@H](CO)Nc3ccc(C4=CCCCC4)cc3[C@H]21,.,/,/,.,/,/
CC1CC(C)CN(C(=O)c2ccc3ncsc3c2)C1 (stereo unspecified),.,.,79,.,.,/
C[C@H](CO)N1C[C@H](C)[C@@H](CN(C)Cc2ccc(Oc3ccccc3)cc2)Oc2ccc(NC(=O)Nc3ccc(C(F)(F)F)cc3)cc2CC1=O,.,.,/,/,/,.
COc1cc(C[C@@H](CO)[C@H](CO)Cc2ccc(O)c(OC)c2)ccc1O,/,/,97,/,/,/
Cc1ccc(NC(=S)NNC(=O)c2cccc([N+](=O)[O-])c2)cc1Cl,.,/,88,.,.,.
CCn1c(C)nc2cc(C(=O)NNC(=S)Nc3ccc(C)cc3)ccc21,.,.,86,.,.,.
Nc1ccc(-c2nc3ccc(N)cc3o2)cc1,.,.,100,.,/,.
COc1ccc(S(=O)(=O)N[C@@H]2CC[C@H](CC(=O)NCCc3ccncc3)O[C@H]2CO)cc1,.,.,/,.,/,.
Cc1oc(-c2ccccc2Cl)nc1CS(=O)(=O)CC(=O)NCCc1ccccc1,.,.,.,.,/,.
NC(=O)c1ccc(-c2ccc(Br)cc2)o1,/,.,98.3,/,.,.
SMILES,F508del corr,PglD DTNB,ALR inh,CASP6 VEID inh,NSD2 inh,HIV Env fusion
Cc1cccc(/C=C(\C(=O)O)c2ccc(S(=O)(=O)N3CCCC3)s2)c1,.,.,.,52,.,.
Cc1cc(-c2cc(C)c(N)cc2C)c(C)cc1N,.,.,/,.,.,/
CC(=O)c1c(C)[nH]c(C(=O)OCC(=O)NNC(=O)c2ccc([N+](=O)[O-])cc2)c1C,.,.,.,.,.,/
COc1ccc(C(=O)NC2CCCCC2)cc1OC1CCN(C(C)C)CC1,.,.,.,.,.,.
COc1ccc(N2C(=S)NC3N2C(=S)NC3(C)c2ccccc2)cc1 (stereo unspecified),.,/,98,.,.,.
CC1=[N+](C)N(c2ccccc2)C(=O)C1N=Cc1c(Cl)cccc1Cl (stereo unspecified),.,.,.,.,.,.
CCOC(=S)SCC(=O)Nc1nc(-c2ccccc2)cs1,/,.,99.1,/,.,.

# From PubChem BioAssay
